Outcome and AC50 data for six compounds are collected here from PubChem BioAssay (EPA / NIEHS).

Molecules are shown by their SMILES. Results filed as inconclusive are left out. Active and inactive are the calls of the source. How the source made its calls, unless noted: active means hit-call score of the fitted dose curve at least 0.9, where 1 is the maximum; inconclusive means response in the unintended direction; inactive means score below 0.9.

The nature of test [1]: ATG_TAL_CIS: Attagene CIS-FACTORIAL HepG2 Assay for human TAL Basal Promoter (AID 2282966; active means hit-call score of the fitted dose curve at least 0.9, where 1 is the maximum; inactive means score below 0.9;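 further: background control endpoint measuring basal TAL promoter reporter mRNA not a specific factor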). The note with it: HepG2 Attagene cis-factorial TAL promoter reporter; actives raise or lower the signal. The essentials: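 HepG2, transient MRTU transfection, 24 h compound exposure; RNA → oligo(dT) RT → PCR → 6-FAM primer extension → HpaI digest → CE fluorescence. Bidirectional curve fit vs DMSO. Background-control readout.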

Test [2] is described as follows: ATG_TGFb_CIS: Attagene CIS-FACTORIAL HepG2 Assay for human Transforming Growth Factor (TGF) (AID 2282967; active means hit-call score of the fitted dose curve at least 0.9, where 1 is the maximum; inactive means score below 0.9). The note with it: HepG2 Attagene CIS TGFb reporter, mRNA transcription; actives raise or lower the signal. The essentials: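 HepG2 cells transiently transfected with cis-promoter-driven multiple reporter units measure endogenous TF activity; reporter mRNA quantified at 24 h by RT-PCR, FAM labeling, HpaI digestion and capillary electrophoresis. Bidirectional fit vs DMSO.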

Test [3] in a line: ATG_VDRE_CIS: Attagene CIS-FACTORIAL HepG2 Assay for human Vitamin D Receptor Element (VDRE) (AID 2282968; active means hit-call score of the fitted dose curve at least 0.9, where 1 is the maximum; inactive means score below 0.9). The note with it: HepG2 VDRE cis-reporter transcription, actives raise or lower the signal. A digest of the protocol: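 Readout is VDRE-driven reporter mRNA reflecting endogenous factor activity in human HepG2 cells, sampled 24 h post-dose. Quantification used labelled RT-PCR products separated by capillary electrophoresis; bidirectional analysis relative to DMSO.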

The target in test [4] is X-box-binding protein 1 (Homo sapiens) (UniProt P17861). In words: ATG_Xbp1_CIS: Attagene CIS-FACTORIAL HepG2 Assay for human X-box Binding Protein 1 (XBP1) (AID 2282972; active means hit-call score of the fitted dose curve at least 0.9, where 1 is the maximum; inactive means score below 0.9). The conditions noted are these: HepG2 XBP1 cis-element reporter, Attagene multiplex; actives raise or lower the signal. A digest of the protocol: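 Reporter transcripts were quantified by RT-PCR with fluorescent primer extension and capillary electrophoresis after 24 h chemical exposure. Cells: transiently transfected HepG2 carrying cis-regulated reporter constructs; data fitted bidirectionally relative to DMSO.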

Test [5] is described as follows: ATG_GAL4_TRANS: Attagene TRANS-FACTORIAL HepG2 Assay for GAL4 (Internal Marker) (AID 2282976). The note with it: HepG2 Attagene TRANS GAL4 internal marker reporter. A digest of the protocol: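 RT-PCR/capillary electrophoresis readout of reporter mRNA. HepG2, transient MRTU transfection (GAL4-UAS reporters), 24 h compound exposure. Background-control endpoint, positive direction vs DMSO baseline.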

The target in test [6] is Nuclear receptor subfamily 4 group A member 2 (Homo sapiens) (UniProt P43354). The test can be described thus: ATG_NURR1_TRANS: Attagene TRANS-FACTORIAL HepG2 Assay for human Nuclear Receptor Related Protein 1 (NURR1) (AID 2282985). The conditions noted are these: HepG2 Attagene TRANS reporter, mRNA readout. The essentials:
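Reporter transcript induction, measured by RT-PCR with fluorescent labelling, HpaI digestion and capillary electrophoresis, after 24 hr dosing of human HepG2 cells transiently expressing an exogenous NR-Gal4 fusion with GAL4-UAS-driven reporters; DMSO as baseline.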

The target in test [7] is Transcriptional activator Myb (Homo sapiens) (UniProt P10242). In words: ATG_Myb_CIS: Attagene CIS-FACTORIAL HepG2 Assay for human Myeloblastosis (Myb) Proto-Oncogene Transcription Factor (AID 2282986; active means hit-call score of the fitted dose curve at least 0.9, where 1 is the maximum; inactive means score below 0.9). The note with it: HepG2 Attagene CIS-FACTORIAL Myb reporter transcription; actives raise or lower the signal. A digest of the protocol:
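Using HepG2 liver cells bearing transiently transfected cis-promoter reporter constructs, the assay measures induction or loss of reporter mRNA after 24 hours of dosing. Detection used fluorescently labeled RT-PCR products separated by capillary electrophoresis.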

The target in test [8] is Nuclear respiratory factor 1 (Homo sapiens) (UniProt Q16656). The test can be described thus: ATG_NRF1_CIS: Attagene CIS-FACTORIAL HepG2 Assay for human Nuclear Respiratory Factor 1 (NRF1) Orphan Gene (AID 2282987; active means hit-call score of the fitted dose curve at least 0.9, where 1 is the maximum; inactive means score below 0.9). The conditions noted are these: HepG2 NRF1 cis-element reporter, Attagene multiplex; actives raise or lower the signal. The essentials:
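Reporter mRNA induction or loss in HepG2 cells after 24 h dosing; cis-regulated reporter constructs report endogenous transcription-factor activity. Quantified by RT-PCR/capillary electrophoresis fluorescence, DMSO-referenced.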

Test [9] concerns the target Steroid hormone receptor ERR1 (Homo sapiens) (UniProt P11474). In words: ATG_ERRa_TRANS: Attagene TRANS-FACTORIAL HepG2 Assay for human Estrogen-Related Receptor alpha (ERRa) (AID 2282971). The note with it: HepG2 Attagene TRANS reporter, ERRa transactivation. A digest of the protocol:
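Transfected HepG2, 24 h dosing, ERRa-Gal4 chimera driving GAL4-UAS reporter. Readout: reporter mRNA via RT-PCR plus capillary electrophoresis (fluorescence). Positive direction vs DMSO control.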

Test [10] is described as follows: ATG_M_19_TRANS: Attagene TRANS-FACTORIAL HepG2 Assay for M19 Transcription Factor (Internal Marker) (AID 2282974). The conditions noted are these: HepG2 Attagene TRANS-FACTORIAL M19 internal marker reporter. A digest of the protocol: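 Multiplexed TRANS format: HepG2 liver cells bearing transient GAL4-UAS reporter units, chemical treatment 24 h, reporter transcripts quantified by RT-PCR plus capillary electrophoresis. DMSO defines baseline.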

Test [11] addresses Glucocorticoid receptor (Homo sapiens) (UniProt P04150). In words: ATG_GR_TRANS: Attagene TRANS-FACTORIAL HepG2 Assay for human Glucocorticoid Receptor (GR) (AID 2282978).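 Further: activators score as hits since higher reporter transcript over DMSO is fitted.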 The note with it: HepG2 Attagene TRANS GR reporter, mRNA transcription. A digest of the protocol:
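Transiently transfected HepG2 cells express chimeric NR-GAL4 proteins acting on GAL4-UAS reporter units. Compounds are applied for 24 h. mRNA induction over DMSO is measured by capillary electrophoresis.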

Test [12] deals with Oxysterols receptor LXR-alpha (Homo sapiens) (UniProt Q13133). The test can be described thus: ATG_LXRa_TRANS: Attagene TRANS-FACTORIAL HepG2 Assay for human Liver X Receptor alpha (LXRa) (AID 2282980). The note with it: HepG2 Attagene TRANS reporter, LXRa transactivation. The essentials: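 Read-out: reporter transcript levels by RT-PCR plus capillary electrophoresis, fluorescence intensity. Transiently transfected HepG2, exogenous NR-GAL4 chimera, GAL4-UAS reporters; 24 h compound exposure. Activity = increase over DMSO negative control.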

In test [13] the target is Oxysterols receptor LXR-beta (Homo sapiens) (UniProt P55055). The test can be described thus: ATG_LXRb_TRANS: Attagene TRANS-FACTORIAL HepG2 Assay for human Liver X Receptor beta (LXRb) (AID 2282981). The note with it: HepG2 Attagene TRANS GAL4-LXRb reporter, mRNA. The essentials: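 After 24 h chemical treatment of transfected HepG2 cells carrying exogenous NR-Gal4 chimeras, reporter mRNA was quantified by fluorescent RT-PCR and capillary electrophoresis; activity taken as increase over DMSO controls.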

Test [14] is described as follows: ATG_M_06_TRANS: Attagene TRANS-FACTORIAL HepG2 Assay for M06 Transcription Factor (Internal Marker) (AID 2282983). The note with it: HepG2 Attagene TRANS M06 internal marker reporter. A digest of the protocol: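 Read-out: fluorescent reporter cDNA fragments resolved by capillary electrophoresis after RT-PCR and HpaI cut. Source cells were HepG2 carrying transfected multi-reporter GAL4 constructs, dosed 24 h. Increase over DMSO control analysed.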

A short description of test [15]: ATG_M_32_TRANS: Attagene TRANS-FACTORIAL HepG2 Assay for M32 Transcription Factor (Internal Marker) (AID 2282984).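 Further: transcript level of a background control reporter unit measured by RT-PCR and capillary electrophoresis.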 The conditions noted are these: HepG2 Attagene TRANS M32 internal marker reporter. A digest of the protocol:
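Internal background reporter in transfected HepG2: after 24 h chemical exposure, RNA reverse-transcribed, reporter cDNA amplified, fluorescently labelled and HpaI-cut, then sized by capillary electrophoresis. Gain of signal fitted against DMSO control.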

Test [16] has as its target Nuclear receptor subfamily 1 group I member 3 (Homo sapiens) (UniProt Q14994). In words: ATG_CAR_TRANS: Attagene TRANS-FACTORIAL HepG2 Assay for human Constitutive Androstane Receptor (CAR) (AID 2282969).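 Further: activators raise reporter mRNA above DMSO so AC50 marks induction.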 The note with it: HepG2 Attagene TRANS-FACTORIAL CAR reporter. The essentials: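 Signal is reporter mRNA induction relative to DMSO, measured 24 h after dosing by RT-PCR with fluorescent primer extension and capillary electrophoresis. Human HepG2 liver cells carried transiently transfected chimeric NR-Gal4/GAL4-UAS reporter constructs.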

Test [17] deals with Bile acid receptor (Homo sapiens) (UniProt Q96RI1). The test can be described thus: ATG_FXR_TRANS: Attagene TRANS-FACTORIAL HepG2 Assay for Farnesoid X Receptor (FXR) (AID 2282979).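 Further: hits raise reporter mRNA above DMSO so AC50 marks FXR activation.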 The note with it: HepG2 Attagene TRANS FXR-GAL4 reporter transcription. A digest of the protocol:
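Read-out: fluorescent reporter transcripts quantified by capillary electrophoresis after RT-PCR of total RNA. Source cells were HepG2 transiently carrying chimeric NR-GAL4 plus GAL4-UAS reporter units, dosed 24 h. Activity fitted upward relative to DMSO baseline.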

The target of test [18] is Hepatocyte nuclear factor 4-alpha (Homo sapiens) (UniProt P41235). The test can be described thus: ATG_HNF4a_TRANS: Attagene TRANS-FACTORIAL HepG2 Assay for human Hepatocyte Nuclear Factor 4 alpha (HNF4a) (AID 2282982). The conditions noted are these: HepG2 HNF4a transactivation reporter, mRNA readout. A digest of the protocol: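 Activity of an exogenous HNF4a–Gal4 fusion scored as induced GAL4-UAS reporter transcripts after 24 h chemical exposure of transfected human HepG2 cells. Read-out via RT-PCR with 6-FAM labelling and capillary electrophoresis; rise over DMSO baseline.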

For test [19], the target named is Estrogen receptor (Homo sapiens) (UniProt P03372). The test can be described thus: ATG_ERa_TRANS: Attagene TRANS-FACTORIAL HepG2 Assay for human Estrogen Receptor alpha (ERa) (AID 2282970). The conditions noted are these: HepG2 Attagene TRANS ERa GAL4 reporter, mRNA. A digest of the protocol: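 Reporter mRNA induction after 24 hours, detected by fluorescent RT-PCR and capillary electrophoresis, gives the read-out. Cells are HepG2 transiently transfected with GAL4-UAS reporter transcription units responding to chimeric NR-Gal4. Activity is taken as gain of signal over DMSO baseline.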

The term AC50 denotes the concentration giving half of the maximal activity seen.

Chain of Glucocorticoid receptor (Homo sapiens) (P04150 whole entry, looked up, the tested form may be a part): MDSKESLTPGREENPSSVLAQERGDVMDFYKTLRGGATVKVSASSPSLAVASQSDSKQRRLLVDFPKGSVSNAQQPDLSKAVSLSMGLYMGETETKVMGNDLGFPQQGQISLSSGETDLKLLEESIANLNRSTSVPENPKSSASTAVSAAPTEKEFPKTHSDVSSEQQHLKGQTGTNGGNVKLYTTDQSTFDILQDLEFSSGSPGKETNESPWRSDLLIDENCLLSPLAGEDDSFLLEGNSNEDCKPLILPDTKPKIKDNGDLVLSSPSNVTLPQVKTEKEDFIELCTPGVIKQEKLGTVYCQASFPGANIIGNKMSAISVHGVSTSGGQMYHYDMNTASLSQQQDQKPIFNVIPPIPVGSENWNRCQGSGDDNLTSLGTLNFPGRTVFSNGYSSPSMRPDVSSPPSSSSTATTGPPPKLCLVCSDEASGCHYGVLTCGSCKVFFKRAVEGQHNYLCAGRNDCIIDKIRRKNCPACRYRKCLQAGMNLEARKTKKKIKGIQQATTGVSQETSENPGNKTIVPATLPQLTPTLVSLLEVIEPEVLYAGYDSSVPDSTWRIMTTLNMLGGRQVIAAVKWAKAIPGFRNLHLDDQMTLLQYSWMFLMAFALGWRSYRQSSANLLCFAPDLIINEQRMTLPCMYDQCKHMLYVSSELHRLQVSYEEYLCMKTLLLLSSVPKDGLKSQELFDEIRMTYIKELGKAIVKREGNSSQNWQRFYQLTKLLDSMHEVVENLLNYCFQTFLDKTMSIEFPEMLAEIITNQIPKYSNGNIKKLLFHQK
Chain of Oxysterols receptor LXR-beta (Homo sapiens) (P55055 whole entry, looked up, the tested form may be a part): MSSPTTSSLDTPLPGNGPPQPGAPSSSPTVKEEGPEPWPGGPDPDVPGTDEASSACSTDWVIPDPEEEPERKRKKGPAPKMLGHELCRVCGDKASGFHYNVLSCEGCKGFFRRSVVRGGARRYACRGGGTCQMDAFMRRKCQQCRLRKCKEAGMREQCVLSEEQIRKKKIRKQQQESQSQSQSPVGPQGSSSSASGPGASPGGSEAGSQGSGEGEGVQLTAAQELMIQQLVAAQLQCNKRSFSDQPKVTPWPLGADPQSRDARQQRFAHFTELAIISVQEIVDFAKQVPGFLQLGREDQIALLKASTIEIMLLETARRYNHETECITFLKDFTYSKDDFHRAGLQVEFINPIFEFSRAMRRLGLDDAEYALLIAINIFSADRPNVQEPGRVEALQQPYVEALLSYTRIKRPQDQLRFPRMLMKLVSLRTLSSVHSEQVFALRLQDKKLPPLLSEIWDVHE
Chain of Oxysterols receptor LXR-alpha (Homo sapiens) (Q13133 whole entry, looked up, the tested form may be a part): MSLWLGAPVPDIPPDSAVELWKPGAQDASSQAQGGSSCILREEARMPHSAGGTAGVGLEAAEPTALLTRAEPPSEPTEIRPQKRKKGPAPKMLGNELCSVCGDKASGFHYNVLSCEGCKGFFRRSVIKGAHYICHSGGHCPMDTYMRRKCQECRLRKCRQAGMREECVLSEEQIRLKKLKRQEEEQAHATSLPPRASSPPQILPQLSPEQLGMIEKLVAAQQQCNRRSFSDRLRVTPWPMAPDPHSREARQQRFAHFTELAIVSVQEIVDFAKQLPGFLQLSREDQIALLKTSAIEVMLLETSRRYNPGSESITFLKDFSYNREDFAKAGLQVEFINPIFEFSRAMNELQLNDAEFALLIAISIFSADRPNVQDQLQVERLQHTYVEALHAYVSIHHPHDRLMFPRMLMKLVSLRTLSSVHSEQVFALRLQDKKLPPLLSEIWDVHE
Chain of X-box-binding protein 1 (Homo sapiens) (P17861 whole entry, looked up): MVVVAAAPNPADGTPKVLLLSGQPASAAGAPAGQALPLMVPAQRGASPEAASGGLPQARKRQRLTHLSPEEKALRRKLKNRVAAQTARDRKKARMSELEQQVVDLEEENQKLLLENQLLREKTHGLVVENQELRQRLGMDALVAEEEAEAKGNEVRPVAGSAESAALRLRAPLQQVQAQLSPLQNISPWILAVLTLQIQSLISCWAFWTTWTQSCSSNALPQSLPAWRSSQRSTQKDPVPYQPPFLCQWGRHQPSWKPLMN
Chain of Hepatocyte nuclear factor 4-alpha (Homo sapiens) (P41235 whole entry, looked up, the tested form may be a part): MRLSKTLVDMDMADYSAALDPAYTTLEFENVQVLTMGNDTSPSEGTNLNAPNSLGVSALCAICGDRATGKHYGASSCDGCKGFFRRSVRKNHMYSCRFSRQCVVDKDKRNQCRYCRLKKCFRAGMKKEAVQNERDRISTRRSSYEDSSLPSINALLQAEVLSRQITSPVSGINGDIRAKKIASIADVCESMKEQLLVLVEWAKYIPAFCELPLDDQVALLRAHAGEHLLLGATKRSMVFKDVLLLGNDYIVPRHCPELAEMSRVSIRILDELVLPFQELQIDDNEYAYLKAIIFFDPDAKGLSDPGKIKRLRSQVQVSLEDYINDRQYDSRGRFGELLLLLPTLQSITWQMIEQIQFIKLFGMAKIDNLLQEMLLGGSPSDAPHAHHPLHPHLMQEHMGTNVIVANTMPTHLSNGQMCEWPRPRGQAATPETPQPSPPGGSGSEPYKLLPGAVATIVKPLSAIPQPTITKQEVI
Chain of Nuclear respiratory factor 1 (Homo sapiens) (Q16656 whole entry, looked up): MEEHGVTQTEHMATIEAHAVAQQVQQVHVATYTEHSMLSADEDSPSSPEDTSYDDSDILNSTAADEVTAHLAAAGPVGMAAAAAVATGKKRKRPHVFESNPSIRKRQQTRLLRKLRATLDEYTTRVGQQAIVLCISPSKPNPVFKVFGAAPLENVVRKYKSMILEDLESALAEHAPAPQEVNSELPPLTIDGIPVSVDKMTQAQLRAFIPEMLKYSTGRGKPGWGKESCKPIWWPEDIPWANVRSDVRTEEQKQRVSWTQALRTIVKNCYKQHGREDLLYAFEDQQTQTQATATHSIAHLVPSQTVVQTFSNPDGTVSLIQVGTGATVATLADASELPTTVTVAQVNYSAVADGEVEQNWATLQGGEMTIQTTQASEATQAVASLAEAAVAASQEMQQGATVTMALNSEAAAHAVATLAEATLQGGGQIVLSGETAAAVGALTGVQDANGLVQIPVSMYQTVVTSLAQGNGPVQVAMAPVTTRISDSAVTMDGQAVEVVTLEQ
Chain of Transcriptional activator Myb (Homo sapiens) (P10242 whole entry, looked up): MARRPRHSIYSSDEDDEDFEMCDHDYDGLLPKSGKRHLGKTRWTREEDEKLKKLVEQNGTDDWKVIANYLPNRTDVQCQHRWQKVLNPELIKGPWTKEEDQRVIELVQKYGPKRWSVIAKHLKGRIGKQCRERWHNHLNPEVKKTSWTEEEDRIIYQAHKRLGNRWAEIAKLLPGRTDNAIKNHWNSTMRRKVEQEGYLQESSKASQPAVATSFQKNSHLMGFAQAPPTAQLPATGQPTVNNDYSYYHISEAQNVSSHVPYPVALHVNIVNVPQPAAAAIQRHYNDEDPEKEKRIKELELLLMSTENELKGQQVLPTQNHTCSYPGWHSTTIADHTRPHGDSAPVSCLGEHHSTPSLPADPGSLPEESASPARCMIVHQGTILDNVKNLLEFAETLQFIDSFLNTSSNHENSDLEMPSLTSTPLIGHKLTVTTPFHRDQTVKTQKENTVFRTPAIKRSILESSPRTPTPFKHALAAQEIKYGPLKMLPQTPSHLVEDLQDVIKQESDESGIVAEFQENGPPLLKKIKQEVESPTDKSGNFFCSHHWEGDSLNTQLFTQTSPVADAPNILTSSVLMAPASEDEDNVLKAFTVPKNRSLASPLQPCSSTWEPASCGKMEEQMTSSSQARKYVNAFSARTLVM
Chain of Nuclear receptor subfamily 4 group A member 2 (Homo sapiens) (P43354 whole entry, looked up, the tested form may be a part): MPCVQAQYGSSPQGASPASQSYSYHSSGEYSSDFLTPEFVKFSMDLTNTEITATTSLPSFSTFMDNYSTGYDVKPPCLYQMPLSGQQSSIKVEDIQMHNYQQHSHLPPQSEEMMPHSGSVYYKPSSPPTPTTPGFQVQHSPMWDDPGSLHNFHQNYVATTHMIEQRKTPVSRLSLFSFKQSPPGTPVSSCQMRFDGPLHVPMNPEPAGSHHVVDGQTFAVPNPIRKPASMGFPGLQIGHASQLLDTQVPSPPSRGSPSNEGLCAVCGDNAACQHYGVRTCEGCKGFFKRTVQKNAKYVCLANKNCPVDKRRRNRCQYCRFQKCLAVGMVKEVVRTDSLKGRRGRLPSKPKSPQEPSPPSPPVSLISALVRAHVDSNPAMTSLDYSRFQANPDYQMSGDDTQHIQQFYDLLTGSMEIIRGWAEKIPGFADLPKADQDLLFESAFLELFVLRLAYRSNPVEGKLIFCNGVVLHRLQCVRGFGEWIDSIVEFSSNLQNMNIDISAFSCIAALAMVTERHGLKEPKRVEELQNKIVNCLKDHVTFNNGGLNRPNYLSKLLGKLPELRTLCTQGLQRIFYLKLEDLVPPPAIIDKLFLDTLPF
Chain of Steroid hormone receptor ERR1 (Homo sapiens) (P11474 whole entry, looked up, the tested form may be a part): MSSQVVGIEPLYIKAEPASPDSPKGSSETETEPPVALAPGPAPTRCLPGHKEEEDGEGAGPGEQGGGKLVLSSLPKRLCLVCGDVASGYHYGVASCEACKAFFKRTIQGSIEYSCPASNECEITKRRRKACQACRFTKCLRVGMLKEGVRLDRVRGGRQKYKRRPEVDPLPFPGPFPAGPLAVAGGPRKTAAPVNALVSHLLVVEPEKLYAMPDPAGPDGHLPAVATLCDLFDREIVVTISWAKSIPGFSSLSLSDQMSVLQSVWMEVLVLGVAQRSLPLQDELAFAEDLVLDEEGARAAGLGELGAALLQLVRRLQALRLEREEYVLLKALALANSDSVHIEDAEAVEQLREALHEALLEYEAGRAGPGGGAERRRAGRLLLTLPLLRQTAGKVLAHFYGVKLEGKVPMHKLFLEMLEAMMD
Chain of Nuclear receptor subfamily 1 group I member 3 (Homo sapiens) (Q14994 whole entry, looked up, the tested form may be a part): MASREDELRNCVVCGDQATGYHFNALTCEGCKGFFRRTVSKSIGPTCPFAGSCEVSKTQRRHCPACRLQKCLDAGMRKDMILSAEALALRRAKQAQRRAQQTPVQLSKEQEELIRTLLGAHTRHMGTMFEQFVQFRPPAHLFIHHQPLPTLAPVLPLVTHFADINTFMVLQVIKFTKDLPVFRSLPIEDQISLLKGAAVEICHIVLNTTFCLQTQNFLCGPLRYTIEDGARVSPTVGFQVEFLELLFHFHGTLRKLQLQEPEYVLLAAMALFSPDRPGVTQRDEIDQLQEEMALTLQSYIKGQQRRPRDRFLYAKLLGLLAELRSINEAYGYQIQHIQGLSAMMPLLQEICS

Turning to `CC(=O)Nc1ccccc1O`, the compound was classed as inactive in test [1], in [2], in test [3], in test [4], in [5] and in test [6]. Moreover, the compound was called inactive in test [7] and in test [8].

Turning to `CC1CCC(C(C)CS)CC1S` (stereo not given), the result in test [1], in test [2], in [9], in [4], in test [10] and in test [5] was inactive. For the same compound, the call in test [11], in test [12], in test [13], in [14] and in test [15] was inactive. The AC50 in test [7] was 50.5 µM (active).

Take `CCCCCCCCCCCCSC`: the call in test [1], in test [2], in test [16], in test [4], in test [11] and in test [17] was inactive. Besides, the compound was called inactive in test [12], in test [13], in [18], in test [14], in [15] and in test [7]. In addition, in test [8], the compound was called inactive.

Regarding `Clc1ccc2c(c1)C(N1CCNCC1)=Nc1ccccc1O2`, the compound was called inactive in [1], in test [2], in test [11], in test [13], in test [18] and in test [14]. Besides, the outcome in test [15], in [6], in [7] and in test [8] was inactive. For the same compound, the AC50 in test [19] was 50.1 µM (active); in test [4], 33.4 µM (active); in test [12], 44.4 µM (active).

For `COc1cc(C)cc(O)c1`, the compound was classed as inactive in test [1], in test [2], in [16], in test [4], in test [10] and in test [11]. Further, the compound was called inactive in test [12], in test [13], in [15], in [7] and in test [8].

Consider `CC(C)=CCO`, for which the result in test [1], in [2], in test [19], in [9], in test [4] and in test [10] was inactive. Besides, the outcome in test [5], in test [12], in test [13], in [18], in [15] and in [7] was inactive. In addition, the compound was called inactive in test [8].
